From the supplement of paper PMC12494721
Where a name gives a salt, the structure may show the parent alone.

system: Ruminococcus gnavus DSM 108212; experiment: fold change of 2-Phenylethylamine concentration vs plate DMSO controls (fold change (ratio)); higher = more amine produced, active = hit call of the paper (significant change in both replicates, either direction); settings: incubation time: 27 h, anaerobic, 37 °C
Summary of the method: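 Each value is the fold change relative to DMSO-only wells on the same plate. Four gut bacterial strains were grown anaerobically in mGAM at 37 °C for 27 h in 80 µL wells, starting at OD 0.1 before a 1:1 dilution, with compounds at 20 µM final (sweeteners 50 µM). Whole cultures were extracted with cold acetonitrile/methanol containing 0.1% formic acid, centrifuged, and amines were quantified by LC–triple-quadrupole MS (dynamic MRM) against external calibration curves with within-batch drift correction. Values are means of 2 biological replicates.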

Fold change of 2-Phenylethylamine concentration, inactive:
CCCCCCCCCCCCCCCCCCCCCC(=O)Nc1ccn([C@@H]2O[C@H](CO)[C@@H](O)[C@@H]2O)c(=O)n1 [Enocitabine] (20 µM) 0.866, COCC1=C(C(=O)OC(C)OC(=O)OC(C)C)N2C(=O)[C@@H](NC(=O)/C(=N\OC)c3csc(N)n3)[C@H]2SC1 (some centres undefined) [Cefpodoxime proxetil] (20 µM) 0.605, COc1cccc2c1C(=O)c1c(O)c3c(c(O)c1C2=O)C[C@@](O)(C(=O)CO)C[C@@H]3O[C@H]1C[C@H](N)[C@@H](O)[C@H](C)O1 [Epirubicin hydrochloride] (20 µM) 0.934, CN1CCCN(C(c2ccccc2)c2ccc(Cl)cc2)CC1 (centres undefined) [Homochlorcyclizine dihydrochloride] (20 µM) 0.983, COc1ccc(/C=C/C(=O)Nc2ccccc2C(=O)O)cc1OC [Tranilast] (20 µM) 0.981, CC(C)Nc1ncccn1 [Isaxonine] (20 µM) 0.894, CC(=O)N[C@@H](CS)C(=O)O [Acetylcysteine] (20 µM) 1, C=C1C[C@@]23CC[C@H]4[C@@](C)(CCC[C@@]4(C)C(=O)O[C@@H]4O[C@H](CO)[C@@H](O)[C@H](O)[C@H]4O)[C@@H]2CC[C@]1(O[C@@H]1O[C@H](CO)[C@@H](O)[C@H](O)[C@H]1O[C@@H]1O[C@H](CO)[C@@H](O)[C@H](O)[C@H]1O)C3 [Stevioside] (50 µM) 0.971, Nc1ccc(S(=O)(=O)Nc2nccs2)cc1 [Sulfathiazole] (20 µM) 1.03, CC(=O)OCC(=O)[C@@]1(O)CC[C@H]2[C@@H]3CCC4=CC(=O)C=C[C@]4(C)[C@@]3(F)[C@@H](O)C[C@@]21C [Isoflupredone acetate] (20 µM) 1.22, CC(=O)CCCCn1c(=O)c2c(ncn2C)n(C)c1=O [Pentoxifylline] (20 µM) 0.947, CCN(CC)CCOC(=O)C1(C2CCCCC2)CCCCC1 [Dicyclomine hydrochloride] (20 µM) 0.815, CC(=O)OCC(=O)[C@@]1(O)[C@H](C)C[C@H]2[C@@H]3CCC4=CC(=O)C=C[C@]4(C)[C@@]3(F)[C@@H](O)C[C@@]21C [Dexamethasone acetate] (20 µM) 0.993, Cc1nc2n(c(=O)c1CCN1CCC(c3noc4cc(F)ccc34)CC1)CCCC2O (centres undefined) [Paliperidone] (20 µM) 0.983, O=C(Nc1cccc2c(=O)cc(-c3nnn[nH]3)oc12)c1ccc(OCCCCc2ccccc2)cc1 [Pranlukast] (20 µM) 0.865, CCC(Cc1c(I)cc(I)c(N)c1I)C(=O)O (centres undefined) [Iopanoic acid] (20 µM) 0.969, C/C(=C\C(=O)OCCCCCCCCC(=O)O)C[C@@H]1OC[C@H](C[C@@H]2O[C@H]2[C@@H](C)[C@H](C)O)[C@@H](O)[C@H]1O [Mupirocin] (20 µM) 0.957, CC(Oc1c(Cl)cccc1Cl)C1=NCCN1 (centres undefined) [Lofexidine] (20 µM) 1.01, CCOc1ccc(NC(=O)CC(C)O)cc1 (centres undefined) [Bucetin] (20 µM) 0.936, CN(C)CCc1c[nH]c2ccc(Cn3cncn3)cc12 [Rizatriptan benzoate] (20 µM) 0.989, CC(C)OC(=O)C(C(=O)OC(C)C)=C1SC=CS1 [Malotilate] (20 µM) 0.88, CC1CS(=O)(=O)CCN1/N=C/c1ccc([N+](=O)[O-])o1 (centres undefined) [Nifurtimox] (20 µM) 1.03, CC(=O)OCC(=O)[C@@]12OC3(CCCC3)O[C@@H]1C[C@H]1[C@@H]3CCC4=CC(=O)C=C[C@]4(C)[C@@]3(F)[C@@H](O)C[C@@]12C [Amcinonide] (20 µM) 1.07, OC[C@H]1O[C@@H](c2ccc(Cl)c(Cc3ccc(O[C@H]4CCOC4)cc3)c2)[C@H](O)[C@@H](O)[C@@H]1O [Empagliflozin] (20 µM) 0.83, CC(CN(C)C)CN1c2ccccc2Sc2ccccc21 (centres undefined) [Trimeprazine tartrate] (20 µM) 0.818, CCC(=O)O[C@]1(C(=O)SCF)[C@H](C)C[C@H]2[C@@H]3C[C@H](F)C4=CC(=O)C=C[C@]4(C)[C@@]3(F)[C@@H](O)C[C@@]21C [Fluticasone propionate] (20 µM) 0.931, OC[C@H]1O[C@@H](n2cnc3cncnc32)[C@H](O)[C@@H]1O [Nebularine] (20 µM) 0.946, C=C1[C@H](CO)[C@@H](O)C[C@@H]1n1cnc2c(=O)[nH]c(N)nc21 [Entecavir] (20 µM) 0.98, O=C1CN(/N=C/c2ccc(-c3ccc([N+](=O)[O-])cc3)o2)C(=O)N1 [Dantrolene sodium salt] (20 µM) 0.939, CN1CCCN=C1/C=C/c1cccs1 [Pyrantel tartrate] (20 µM) 1.01, C[C@H](CCc1ccccc1)NC[C@H](O)c1ccc(O)c(C(N)=O)c1 [Dilevalol] (20 µM) 1.01, CN1CCC(=C2c3ccccc3CCc3sccc32)CC1 [Pizotifen malate] (20 µM) 0.987, CCOC(=O)c1ccc(C#Cc2ccc3c(c2)C(C)(C)CCS3)nc1 [Tazarotene] (20 µM) 1.22, CCC(=O)OCC(=O)[C@@]1(OC(=O)CC)[C@@H](C)C[C@H]2[C@@H]3CCC4=CC(=O)C=C[C@]4(C)[C@@]3(Cl)[C@@H](O)C[C@@]21C [Beclomethasone dipropionate] (20 µM) 0.921, CC1=NN(c2ccccc2)C(=O)C1 [Edaravone] (20 µM) 0.984, CO/N=C(\C(=O)N[C@@H]1C(=O)N2C(C(=O)OCOC(=O)C(C)(C)C)=C(/C=C\c3scnc3C)CS[C@H]12)c1csc(N)n1 [Cefditoren Pivoxil] (20 µM) 1.01, Nc1ncnc2c1ncn2[C@@H]1O[C@H](CO)[C@@H](O)[C@@H]1O [Vidarabine] (20 µM) 0.976, O=C(O)c1ccccc1Nc1cccc(C(F)(F)F)c1 [Flufenamic acid] (20 µM) 0.981, CCc1ccc(CCOc2ccc(CC3SC(=O)NC3=O)cc2)nc1 (centres undefined) [Pioglitazone] (20 µM) 0.904
